Source: PubChem BioAssay (NCI)
This is part of a sample that, as a whole, favours compounds with a hit. Of some 83,000 tested, about 20% had one in any assay.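 Single-dose data. Exposure time 48 hours. Values below 10 considered active.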 Calls of active or inactive are those of the source.

tested on: NCI-H522 lung; assay: NCI-60 one-dose screen, 48 h (100 = growth as untreated, 0 = no growth, -100 = all killed); conditions: 10 µM

SMILES | growth
Cc1nc(N)sc1C(=O)NCCO | 34.5% (inactive)
CC(=O)Nc1nc(C)c(C(=O)N/N=C/N2CCOCC2)s1 | 25.3% (inactive)
O=C(O)CC1Cc2ccccc2C1C(=O)O (centres undefined) | 95.9% (inactive)
Cc1ccc2c(c1)C(=O)CCS2 | 95.2% (inactive)
CCC(C)(C)c1ccc(OCCCCCCN2CCNCC2)cc1 | 95.5% (inactive)
c1ccc(Nc2ccccn2)cc1 | 91.7% (inactive)
Brc1ccc(-c2nc3ccccc3s2)cc1 | 93.8% (inactive)
O=C1/C(=N\c2cc(=O)[nH]n2S(=O)(=O)c2ccccc2)Nc2ccccc21 | 96.7% (inactive)
CCCC(C)c1cc(Cc2cc(Cl)cc(Cl)c2O)c(O)c(Cc2cc(Cl)cc(Cl)c2O)c1 (centres undefined) | 4.06% (active)
c1ccc(Nc2ncc3c(n2)-c2cccn2CC3)cc1 | 85.8% (inactive)
CC1=C(C)C(=O)C(C(C)C2=C(C)C(=O)C(C)=C(C)C2=O)=C(C)C1=O | 91.2% (inactive)
C=CCSc1nnc(COc2ccc3c(C)c(Cc4ccccc4)c(=O)oc3c2C)o1 | 81.8% (inactive)
CCOc1nc(-c2ccccc2)cc2c(O)c(C(=O)N/N=C/c3ccccc3O)[nH]c(=O)c12 | 81.9% (inactive)
CC(=O)Nc1nc(C)c(C(=O)NNC(=O)Nc2ccccc2)s1 | 64.5% (inactive)
c1cc[c]([Bi]([c]2ccccc2)[c]2ccccc2)cc1 | 104% (inactive)
COc1cc(NC(=O)CSc2nc3ccc(Cl)cc3c(=O)n2-c2ccc(F)cc2)cc(OC)c1OC | 79.5% (inactive)
CC(=O)Nc1nc(C)c(C(=O)NN)s1 | 97.5% (inactive)
COC(=O)C(C)[C@H]1CC[C@@H]2[C@]1(C)CC=C1[C@]23C=C[C@]2(C[C@@H](OC(C)=O)CC[C@]12C)C(C(=O)OC)C3C(=O)OC (some centres undefined) | 96.8% (inactive)
Cc1nc2c(nnn2-c2ccccc2)c2nc(-c3ccc(Cl)cc3)oc(=O)c12 | 99.7% (inactive)
CCCCCCCCC/C(=N\NC(=O)c1ccncc1)c1ccc(O)c(O)c1O | 36% (inactive)
CNCCCNCCCCNCCCN1C(=O)c2ccc3c4c(ccc(c24)C1=O)C(=O)N(CCCNCc1ccccc1OC)C3=O | 31.3% (inactive)
Cc1nc(NC(=S)Nc2ccc(F)cc2)sc1C(=O)NNC(=S)Nc1ccc(F)cc1 | 33.9% (inactive)
CCOc1ccc(/C=N/NC(=O)c2cccc3ccccc23)cc1OCC | 87.4% (inactive)
O=C(/C=C/c1ccc(Br)cc1)c1ccccc1 | 77.8% (inactive)

tested on: A549/ATCC NSCLC; assay: as above; conditions: 10 µM unless noted

SMILES | growth
CC(=O)NNC(=O)c1sc(NC(C)=O)nc1C | 104% (inactive)
Nc1ccc(S(=O)(=O)c2ccc(NO)cc2)cc1 | 105% (inactive)
Cc1c(Cc2ccccc2)c(=O)oc2c(C)c(OCC(=O)n3nc(C#N)cc3N)ccc12 | 106% (inactive)
NC(=O)CC(NC(=O)COc1ccc(Cl)cc1Cl)C(=O)O (centres undefined) | 106% (inactive)
CCCCCCCCC1OC1CCCCCCCC(=O)O (centres undefined) | 91.9% (inactive)
CC(=O)/C(=C/c1ccc(-c2ccccc2)cc1)C(=O)c1ccccc1 | 76.4% (inactive)
COc1ccc(-c2nc(Nc3nc4ccccc4[nH]3)nc(N)c2C#N)cc1 | 106% (inactive)
CCC(CCCN1C(=O)c2ccccc2C1=O)Nc1cc(OC)cc2cccnc12 (centres undefined) | 106% (inactive)
CC(=O)OC1/C=C\CC/C=C\C1 (centres undefined) | 100% (inactive)
CCc1ccc(C(=Nc2ccc(N(C)C(=O)CN3CCN(C)CC3)cc2)c2c(O)[nH]c3ccc(C(=O)OC)cc23)cc1 | -29.3% (active)
c1ccc2[nH]c(-c3ccc(OCCCCCOc4ccc(-c5nc6ccccc6[nH]5)cc4)cc3)nc2c1 | 12.7% (inactive)
Oc1ccc(CN(Cc2ccc(C(F)(F)F)cc2)Cc2ccc(O)c3ncccc23)c2cccnc12 | 1.19% (active)
COc1ccc2nc3cc(Cl)ccc3c(NCCCNC(C)=O)c2c1 | 23.9% (inactive)
O=C(N/N=C\c1ccc(Cl)cc1)C(=O)N/N=C\c1ccc(Cl)cc1 | 102% (inactive)
Cc1nc2c(nnn2-c2ccccc2)c2nc(-c3ccccc3)oc(=O)c12 | 116% (inactive)
COC(=O)c1ccc2[nH]c(O)c(C(=Nc3ccc(N(C)C(=O)CN4CCN(C)CC4)cc3)c3ccc(N)cc3)c2c1 | 111% (inactive)
Cc1nc(N)sc1C(=O)NCCO | 111% (inactive)
CC(=O)Nc1nc(C)c(C(=O)N/N=C/N2CCOCC2)s1 | 111% (inactive)
O=C(O)CC1Cc2ccccc2C1C(=O)O (centres undefined) | 103% (inactive)
Cc1ccc2c(c1)C(=O)CCS2 | 97.2% (inactive)

SMILES | growth
CCC(C)(C)c1ccc(OCCCCCCN2CCNCC2)cc1 | 53.5% (inactive)
c1ccc(Nc2ccccn2)cc1 | 98.9% (inactive)
Brc1ccc(-c2nc3ccccc3s2)cc1 | 106% (inactive)
O=C1/C(=N\c2cc(=O)[nH]n2S(=O)(=O)c2ccccc2)Nc2ccccc21 | 111% (inactive)
CCCC(C)c1cc(Cc2cc(Cl)cc(Cl)c2O)c(O)c(Cc2cc(Cl)cc(Cl)c2O)c1 (centres undefined) | 15% (inactive)
c1ccc(Nc2ncc3c(n2)-c2cccn2CC3)cc1 | 113% (inactive)
CC1=C(C)C(=O)C(C(C)C2=C(C)C(=O)C(C)=C(C)C2=O)=C(C)C1=O | 102% (inactive)
C=CCSc1nnc(COc2ccc3c(C)c(Cc4ccccc4)c(=O)oc3c2C)o1 | 101% (inactive)
CCOc1nc(-c2ccccc2)cc2c(O)c(C(=O)N/N=C/c3ccccc3O)[nH]c(=O)c12 | 85.3% (inactive)
CC(=O)Nc1nc(C)c(C(=O)NNC(=O)Nc2ccccc2)s1 | 99.1% (inactive)
c1cc[c]([Bi]([c]2ccccc2)[c]2ccccc2)cc1 | 102% (inactive)
COc1cc(NC(=O)CSc2nc3ccc(Cl)cc3c(=O)n2-c2ccc(F)cc2)cc(OC)c1OC | 83.8% (inactive)
CC(=O)Nc1nc(C)c(C(=O)NN)s1 | 101% (inactive)
COC(=O)C(C)[C@H]1CC[C@@H]2[C@]1(C)CC=C1[C@]23C=C[C@]2(C[C@@H](OC(C)=O)CC[C@]12C)C(C(=O)OC)C3C(=O)OC (some centres undefined) | 91.5% (inactive)
Cc1nc2c(nnn2-c2ccccc2)c2nc(-c3ccc(Cl)cc3)oc(=O)c12 | 111% (inactive)
CCCCCCCCC/C(=N\NC(=O)c1ccncc1)c1ccc(O)c(O)c1O | 13.5% (inactive)
CNCCCNCCCCNCCCN1C(=O)c2ccc3c4c(ccc(c24)C1=O)C(=O)N(CCCNCc1ccccc1OC)C3=O | 21.6% (inactive)
Cc1nc(NC(=S)Nc2ccc(F)cc2)sc1C(=O)NNC(=S)Nc1ccc(F)cc1 | 66.2% (inactive)
CCOc1ccc(/C=N/NC(=O)c2cccc3ccccc23)cc1OCC | 96.6% (inactive)
O=C(/C=C/c1ccc(Br)cc1)c1ccccc1 | 73% (inactive)
